Values without a mark were called inactive. The source made the active and inactive calls. Calls come from the whole dose curve; as a rule, active = well fitted curve in the direction sought with a large enough effect; inactive = no such curve, though single readings can be large or run the other way.
These compounds were tested against Alpha-galactosidase (Coffea arabica) (UniProt Q42656) (assay: Counterscreen for Glucocerebrosidase Inhibitors: qHTS Assay for Coffee Bean alpha-Galactosidase at pH 5.9 (AID 998;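 note: plate controls were uninhibited enzyme for no effect and no-enzyme basal signal for full effect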)). Settings: coffee bean alpha-galactosidase enzyme assay; series mostly up to 76.9 µM; activity, negative = inhibition: at the top concentration.
Chain of Alpha-galactosidase (Coffea arabica) (Q42656 whole entry, looked up): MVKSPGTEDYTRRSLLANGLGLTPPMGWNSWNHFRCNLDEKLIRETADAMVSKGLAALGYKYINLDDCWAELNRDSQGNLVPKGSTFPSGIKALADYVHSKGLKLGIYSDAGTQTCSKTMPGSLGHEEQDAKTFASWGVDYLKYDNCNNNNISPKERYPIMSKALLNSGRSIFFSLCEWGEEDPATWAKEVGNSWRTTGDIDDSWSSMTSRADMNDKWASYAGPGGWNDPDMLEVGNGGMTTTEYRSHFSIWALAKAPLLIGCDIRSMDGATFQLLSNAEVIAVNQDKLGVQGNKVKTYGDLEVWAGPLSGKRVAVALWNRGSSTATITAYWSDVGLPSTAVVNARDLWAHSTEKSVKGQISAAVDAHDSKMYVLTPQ
Excerpt: NIH Chemical Genomics Center [NCGC]
NIH Molecular Libraries Screening Centers Network [MLSCN]
PI Name: Zheng, Wei [NIH]
Alpha-galactosidase is a homodimeric glycoprotein that hydrolyzes the terminal alpha-galactosyl moieties from glycolipids and glycoproteins. Deficiency of this enzyme results in Fabry Disease with progressive accumulation of globotriaosylceramide and other glycosphingolipids in vascular endothelial cells that causes renal failure, myocardial infarction and stroke, and premature death in patients. It has reported that the improper folding and trafficking of alpha-galactosidase resulted from the genetic mutations may account for a significant numbers of Fabry patients. […] We optimized this coffee bean alpha-galactosidase assay in 1536-well plate format as a counter-screen assay for identifying the selective small molecule inhibitors of other lysosomal enzymes.
NCGC Assay Protocol Summary:
This is a fluorogenic enzyme assay with 4-Methylumbelliferyl alpha-D-galactopyranoside as the substrate and green coffee bean […] (from Sigma-Aldrich) as the enzyme preparation. Upon the hydrolysis of this fluorogenic substrate, the resulting product, […]. 4-Methyllumbelliferone, can be excited at 365 nm and emits at 440 nm which can be detected by a standard fluorescence plate reader. Data were normalized to the controls for basal activity (without enzyme) and 100% activity (with enzyme). In the AC50 values were determined from concentration-response data modeled with the standard Hill equation.
Assay buffer: 50 mM citric acid, 0.005% Tween-20, pH 5.9. (pH 5.9 is an optimal condition for this enzyme assay.)
1536-well assay protocol for the coffee bean alpha-galactosidase:
(1) Add 2 ul/well of enzyme (2 nM final)
(2) Add 23 nL compounds in DMSO solution. The final titration was 0.7 nM to 77 uM.
(3) Add 1 ul of substrate (80 uM final)
(4) Incubate at room temperature for 20 min.
(5) Add 2 ul stop solution (1M NaOH and 1M Glycine mixture, pH 10)
(6) Detect the assay plate in a ViewLux plate reader (PerkinElmer) with Ex=365 nm and Em=440nm.
Keywords: Alpha-galactosidase, Fabry Disease, pharmacological chaperone, chaperone therapy, high throughput screening, alpha-galactosidase inhibitor, MLSMR, MLSCN, NIH Roadmap, qHTS and NCGC

Structure (SMILES)	activity, negative = inhibition [%]	outcome
C[N+](C)(C)CCOC(=O)CCC(=O)OCC[N+](C)(C)C	0.676	–
C[C@]12C=CC(=O)C=C1CC[C@H]1[C@@H]3C[C@@H](O)[C@](O)(C(=O)CO)[C@@]3(C)C[C@H](O)[C@@]12F	0.346	–
OCCN1CCN(CCCN2c3ccccc3C=Cc3ccccc32)CC1	–	inactive
CN(C)CCOC(c1ccccc1)c1ccccc1	-1.34	–
COc1ccc(C(=O)N2CCCC2=O)cc1	0.267	–
CN1[C@@H]2CC[C@H]1CC(OC(=O)c1cc(Cl)cc(Cl)c1)C2 (stereo not given in full)	-1.78	–
CCCCC1C(=O)N(c2ccccc2)N(c2ccccc2)C1=O	-3.3	–
NC(N)=NC(=O)c1nc(Cl)c(N)nc1N	-3.09	–
CCCOc1ccccc1-c1nc2n[nH]nc2c(=O)[nH]1	0.735	–
COC(=O)C1=C(C)NC(C)=C(C(=O)OC)C1c1ccccc1[N+](=O)[O-]	-0.797	–
CCc1cccc(N(C)C(N)=Nc2cccc3ccccc23)c1	-7.83	–
COc1nc(C)nc(Cl)c1NC1=NCCN1	1.72	–
CC1=C(CC(=O)O)c2cc(F)ccc2/C1=C\c1ccc(S(C)(=O)=O)cc1	-5.57	–
CCCn1cnc2c1c(=O)n(CCCCC(C)=O)c(=O)n2C	-4.55	–
c1cnc(N2CCN(Cc3ccc4c(c3)OCO4)CC2)nc1	-2.81	–
c1cc(CN2CCCCC2)cc(OCCCNc2nc3ccccc3s2)c1	-8.21	–
c1ccc2nc(N3CCNCC3)ccc2c1	0.926	–
CCCCCCCCC(=O)NCc1ccc(O)c(OC)c1	-4.94	–
Oc1ccc(O)cc1	-3.48	–
O=C(CCNNC(=O)c1ccncc1)NCc1ccccc1	-0.424	–

Structure (SMILES)	activity, negative = inhibition [%]	outcome
CCOC(=O)Nc1ccc(NCc2ccc(F)cc2)nc1N	2.03	–
C[C@]12CCC(=O)C=C1CC[C@@H]1[C@@H]2CC[C@@]2(C)[C@H]1CC[C@]2(O)C(=O)CO	-1.66	–
CCOC(=O)C(C)(C)Oc1ccc(Cl)cc1	1.12	–
Cn1cnc2c1c(=O)[nH]c(=O)n2C	0.336	–
C[C@]12CCC(=O)C=C1CC[C@@H]1[C@@H]2C(=O)C[C@@]2(C)[C@H]1CC[C@]2(O)C(=O)CO	0.33	–
O=c1[nH]c2ccccc2n1CCCN1CCN(C(c2ccccc2)c2ccccc2)CC1	-4.19	–
Cc1[nH]c(=O)c(C#N)cc1-c1ccc2nccn2c1	-0.85	–
C[n+]1cc2c3c(ccc2c2ccc4cc5c(cc4c21)OCO5)OCO3	-1.87	–
OCc1cc(C(O)CNCCCCCCOCCCCc2ccccc2)ccc1O (stereo not given)	0.49	–
Cc1nc2sccn2c(=O)c1CCN1CCC(=C(c2ccc(F)cc2)c2ccc(F)cc2)CC1	-12.4	–
CC1=C(CC(=O)O)c2cc(F)ccc2/C1=C\c1ccc(S(C)=O)cc1 (stereo not given)	-1.97	–
COc1ccc(CN(CCN(C)C)c2ccccn2)cc1	-0.235	–
C[C@]12CCC(=O)C=C1CC[C@@H]1[C@@H]2[C@@H](O)C[C@@]2(C)[C@H]1CC[C@]2(O)C(=O)CO	1.34	–
CNC[C@H](O)c1ccc(O)c(O)c1	–	inactive
Nc1c2c(nc3ccccc13)CCCC2	-1.84	–
CN1CCC(=C2c3ccccc3CC(=O)c3sccc32)CC1	-1.13	–
NC(=O)CC[C@@H](N)C(=O)O	2.54	–
O=C1CC2(CCCC2)CC(=O)N1CCCCN1CCN(c2ncccn2)CC1	2.36	–
O=C1NCN(c2ccccc2)C12CCN(CCCC(c1ccc(F)cc1)c1ccc(F)cc1)CC2	-10.9	–
COc1ccccc1N1CCN(CCCNc2cc(=O)n(C)c(=O)n2C)CC1	1.57	–
